Results: PubChem BioAssay (NCI)
About 83,000 compounds went through this panel and 20% of them were active in at least one assay; those are over-represented in the sample as a whole.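 Treatment: one concentration, 48 hours, 96-well format. Scoring: percent growth, with anything below 10 considered active.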 Values without a mark were called inactive. The source made the active and inactive calls.

test system: MOLT-4 leukemia; assay: NCI-60 one-dose screen, 48 h (100 = growth as untreated, 0 = no growth, -100 = all killed); settings: 10 µM unless noted
Protocol: Growth inhibition of the MOLT-4 human tumor cell line is measured as a screen for anti-cancer activity. Cells are grown in 96 well plates and exposed to the test compound for 48 hours. Compounds are tested at a single concentration, which is 10^-5 M for most compounds. The reported endpoint is percent growth (GI% or GIPRCNT), where numbers from 0 - 100% represent growth inhibition, and numbers from -100% - 0 represent cell death. For example, a value of 40 represents 60% growth inhibition. A value of 0 means no net growth occurred over the course of the experiment. A value of -40 indicates 40% of cells at the beginning of the experiment died by the end of the experiment. A value of -100 means all cells are dead at the end of the experiment.
NCI-60 Human Tumor Cell Lines Screen was performed using the standard one-dose NCI protocol, which is described in more detail at https://dtp.cancer.gov/discovery_development/nci-60/default.htm.
Compounds with GIPRCNT values below 10 were considered active. Activity score was based on GIPRCNT using the following formula: […]
Score is 0 for GIPRCNT values of 100 or above, 50 for GIPRCNT values of 0, and 100 for GIPRCNT values of -100.

Compound	growth
O=C1/C(=C/c2ccc(Cl)cc2)CCC/C1=C\c1ccc(Cl)cc1	80.2%
CCCCCCCCCCCCCCCCCCOP(=O)(O)O	111%
O=C(O)COc1ccc([N+](=O)[O-])cc1Cl	99.2%
C=CCSc1nnc(COc2ccc3c(C)c(Cc4ccccc4)c(=O)oc3c2C)o1	96%
COc1cc2c(c(OC)c1OC)C(=O)CC(c1cccc(C(=O)Nc3cccc(Br)c3)c1)O2 (stereo not given)	48.8%
N#CCCCCCCCCCCC#N	105%
CCOC(=O)C1C(=O)C(=O)N(C(C)C)C1C(=O)OCC (stereo not given)	122%
COc1ccc(-c2nc(SCC(C)C)nc(Nc3ccc(C)cc3)c2C#N)cc1	81.6%
CC(C)OC(=O)c1ccc2n1CCCc1cnc(Nc3ccccc3)nc1-2	73.8%
c1ccc(C(=NNc2nc3ccccc3o2)c2ccccn2)nc1	12.3%
CCOC(=O)C(C)C(C)(O)c1ccccc1 (stereo not given)	95.4%
Cc1cc2c(-c3nc4ccccc4[nH]3)c(O)c(O)cc2c(O)c1-c1c(C)cc2c(-c3nc4ccccc4[nH]3)c(O)c(O)cc2c1O	2.22% (active)
COC1(OC)N=C(N)C2(C#N)C3(C(=O)Nc4ccccc43)C12C#N (stereo not given)	88.7%
Cc1ccc(S(=O)(=O)N/N=C2\CC3CCC2C3)cc1 (stereo not given)	109%
COc1ccc(C2=C/C(=C\c3ccc(Cl)cc3)C(=O)NN2C(=S)NN)cc1	97.8%
CC1=C(C)C[C@]2(C(=O)O[C@H]3CCCC[C@@H]32)[S@](=O)C1	105%
Nc1cc(N)c2nc(-c3ccccc3)c(NCCc3ccc(Cl)c(Cl)c3)nc2c1	-16.4% (active)
COc1cc(-c2c3c(cn2CCN2CCCCC2)-c2oncc2CC3)cc(OC)c1OC	100%
Cc1cc2cn3c4ccc(O)cc4[nH]c(=O)c3c2cc1C	-18.2% (active)
Clc1ccc(N/N=C(\c2ccccc2)c2ccccn2)nc1	2.34% (active)

Compound	growth
O=c1c(N=Nc2nccs2)c(-c2ccccc2)[nH]n1-c1nc(-c2ccccc2)cs1	30.3%
Nc1nc2cc(O)ccc2n2cc3c(F)cccc3c12	3.96% (active)
COc1ccc(/C=C(/C(=O)N2CCN(c3ccc(C)cc3)CC2)c2cc(OC)c(OC)c(OC)c2)cc1N	17.5%
Cc1c(O)c(N=Nc2ccc(C(=O)O)c(O)c2)c2ccccc2c1O	76.6%
COc1cc(N)c2nccc(C)c2c1OC	80.6%
CCC(C)C1NC(=O)C(CCCCN)NC(=O)C(CCCCN)NC(=O)C(CC(C)C)NC(=O)C(CCCCN)NC(=O)C(C(C)CC)NC(=O)C(C(C)C)NC(=O)C(C(C)CC)NC(=O)C(CCCCN)NC(=O)C(CCCCN)NC(=O)C(C)NC(=O)C(CCCCN)NC(=O)C(CC(C)C)NC1=O (stereo not given)	22.2%
COc1ccc2c(N)ncc(C#Cc3cc(C(=O)Nc4ccc(CN5CCN(C)CC5)c(C(F)(F)F)c4)cnc3C)c2c1	-36.6% (active)
CCn1cnc(C[C@H](NC(=O)[C@@H](NC(=O)Nc2cc(C(F)(F)F)cc(C(F)(F)F)c2)C(C)(C)C)C(=O)OC)c1	-49% [100 µM] (active)
NC(N)=N/N=C/c1cccc(Br)c1	91.2%
CC(=O)c1nn(-c2ccc(C)cc2)cc1C(=O)c1cc2c(ccc3ccccc32)oc1=O	102%
COc1ccccc1Cn1cc2c(c1)-c1oncc1CC2	25.6%
Oc1ccc([S+](c2ccc(O)cc2)c2ccc(O)cc2)cc1	89.2%
CCS(=O)(=O)N[C@@H]1O[C@H](COC(C)=O)C(OC(C)=O)[C@H](OC(C)=O)C1OC(C)=O (stereo not given in full)	106%
CC(O)CN(CC(C)O)N(CC(C)O)CC(C)O (stereo not given)	102%
[2H]c1nc(=Nc2cc(NC(=O)C=C)c(N(C)CCN(C)C)cc2OC)[nH]c(-c2cn(C([2H])([2H])[2H])c3ccccc23)c1[2H]	13.3%
CC(=O)N(N=O)c1ccc([N+](=O)[O-])cc1Cl	58.4%
C=C(C)C(C(=O)OCC)(C(=O)OCC)C(C)C	114%
CC(=O)O.[In]	99.9%
O=C(O)/C(Br)=C/c1c[nH]c2ccc(Br)cc12	31.8%
N=c1c2c(=O)n3c(nc2nc2sc4ccc(Cl)cc4n12)-c1ccccc1Sc1ccccc1-3	8.17% (active)
